PubChem BioAssay (NCATS)
Results filed as inconclusive are left out. A number with no mark means an inactive call. The call rests on the fitted dose curve; in most records, active means well fitted curve in the direction sought with a large enough effect in the signal ratio (not every such curve was filed as active); inconclusive means small, poorly fitted or top-dose-only effect, or effect the other way, or a change in a side signal; inactive means no such curve, though single readings can be large or run the other way; the % refers to the signal ratio.

biological target: Tyrosine-protein phosphatase non-receptor type substrate 1 (Homo sapiens) + Leukocyte surface antigen CD47 (Homo sapiens) (UniProt P78324+Q08722); assay: CD47-SIRPalpha protein protein interaction - HTRF assay qHTS validation (AID 1347058); conditions: TR-FRET HTRF CD47-His / biotin-SIRPalpha binding, ratio 665/615; series mostly up to 38.3 µM; activity change, negative = inhibition: at the top concentration; further: 0% is about no effect
Sequence (P78324 whole entry, looked up): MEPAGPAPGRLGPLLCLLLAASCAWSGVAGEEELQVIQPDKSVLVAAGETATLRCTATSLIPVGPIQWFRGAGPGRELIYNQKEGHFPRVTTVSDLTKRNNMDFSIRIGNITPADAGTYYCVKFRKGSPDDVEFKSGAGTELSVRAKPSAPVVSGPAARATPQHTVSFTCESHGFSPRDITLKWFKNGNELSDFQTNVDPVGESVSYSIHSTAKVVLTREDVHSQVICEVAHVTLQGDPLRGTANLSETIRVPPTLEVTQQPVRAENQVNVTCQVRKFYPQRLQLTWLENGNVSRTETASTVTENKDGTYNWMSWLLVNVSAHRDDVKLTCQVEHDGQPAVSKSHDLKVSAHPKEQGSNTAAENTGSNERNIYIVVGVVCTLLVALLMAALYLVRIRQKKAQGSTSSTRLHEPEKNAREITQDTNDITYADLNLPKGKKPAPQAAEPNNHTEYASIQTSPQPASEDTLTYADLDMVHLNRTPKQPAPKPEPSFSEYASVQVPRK
Sequence (Q08722 whole entry, looked up): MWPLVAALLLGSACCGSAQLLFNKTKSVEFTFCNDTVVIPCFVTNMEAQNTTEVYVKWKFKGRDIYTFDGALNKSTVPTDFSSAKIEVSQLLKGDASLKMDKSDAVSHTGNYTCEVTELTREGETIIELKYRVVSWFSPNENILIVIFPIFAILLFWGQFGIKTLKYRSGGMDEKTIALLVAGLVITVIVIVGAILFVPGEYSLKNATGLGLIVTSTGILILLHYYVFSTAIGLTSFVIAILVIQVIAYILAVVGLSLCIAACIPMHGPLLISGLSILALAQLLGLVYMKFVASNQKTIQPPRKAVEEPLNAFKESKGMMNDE
Source text: SIRPalpha is a myeloid cell expressed immunomodulatory receptor that binds the tumor expressed immune checkpoint CD47. Therapeutic disruption of this interaction leads to immune-mediated tumor rejection. This assay was used to quantitate CD47-SIRPalpha binding biochemically and evaluate chemical libraries for novel CD47-SIRPalpha inhibitors. To recapitulate the biological interaction of CD47 and SIRPalpha, we designed expression constructs to produce their recombinant, soluble, extracellular interaction domains. CD47 was produced with an N-terminal 6His tag. SIRPalpha was produced with an N-terminal Avi-Tag for site-specific biotin incorporation. The CD47-SIRPalpha interaction was measured by TR-FRET using affinity tag linked reagents (anti-6His-Eu donor and streptavidin-XL665 acceptor). SIRPalpha without biotin incorporation was used as a positive control inhibitor.
SEQUENCE No. (e.g., 1, 2, 3, etc.); […] (e.g., Cells, Incubation, Reagent, etc.); VALUE and DESCRIPTION.
1a. Reagent. 3 uL CD47-His (12.5 nM) and Anti-His Eu Donor reagent (0.7 nM) added to respective wells in Assay buffer; white/solid bottom high base, med bind 1536-well plates (Greiner 789075)
1b. Reagent. 2 uL Assay buffer negative control for background fluorescence
2. Reagent. 23 nL library compounds (7-pt, 1:4 intraplate titration series) or DMSO control transferred by Pin Tool
3. Centrifuge. Centrifuge plate for 30 s at 1000 RPM
4. Incubation.#Incubate reagents at room temperature for 30 min, protected from light
5. Reagent. 2 uL SIRPalpha-biotin (100 nM) in Assay buffer
6. Incubation.#Incubate reagents at room temperature for 30 min, protected from light
7. Reagent. 1 uL SAV-XL665 (85 nM) acceptor reagent added to respective wells
8. Centrifuge. Centrifuge plate for 30 s at 1000 RPM
9. Incubation. Incubate reagents at room temperature for 30 min, protected from light
10. Detector. Measure Top TR-FRET on EnVision (Eu/APC filter set); calculate ratio Ch1/Ch2
1. Assay buffer composition.#Phosphate buffered saline (PBS; 10 mM Phosphate, 137 mM NaCl, and 2.7 mM KCl; pH 7.4), 0.05% IGEPAL CA-630
2. 23nL of […] library compounds (7 plates) or DMSO vehicle control transferred to 9 Greiner white/solid bottom high base, TC plates in 7 interplate 1:5 titrations (see Yasgar, A. et al. 2008) with Pintool. Two of the 9 plates are DMSO-only in compound field at beginning and end of compound library-treated plates.
10. Detector settings#Mirror = LANCE/DELFIA Dual Enh; Ex. Filter = UV2[TRF] 320; Em. Filter = APC 665; 2nd Em. Filter = Europium 615; Measurement h = 6.5; Ex. light (%) = 100; Delay = […]; Window t = 100 us; No. Seq. windows = 1; Time between flashes = 2000us; No. of flashes = 100; No. of flashes for 2nd detector = 100; Calculation: "Ratio Ch1/Ch2"

Structure (SMILES) | activity change, negative = inhibition
Cc1cc(Cl)ccc1OCCCC(=O)NO | 1.24%
O=C(O)c1cccnc1Nc1cccc(C(F)(F)F)c1 | -1.96%
CCOC(=O)C1=C(O)C(=O)N(Cc2ccccc2)C1 | -1.75%
CNC[C@H](O)c1ccc(O)c(O)c1 | 7.27%
O=C(c1ccccc1)c1ccc2n1CCC2C(=O)O (stereo not drawn) | 2.51%
NCCCCNCCCN | 0.62%
COc1ccc2cc([C@H](C)C(=O)O)ccc2c1 | -1.59%
CN(C)CCCC1(c2ccc(F)cc2)OCc2cc(C#N)ccc21 (stereo not drawn) | 3.28%
CC(=O)N1CCN(c2ccc(OC[C@H]3CO[C@](Cn4ccnc4)(c4ccc(Cl)cc4Cl)O3)cc2)CC1 | 0.148%
NNc1nncc2ccccc12 | 4.56%
CCN(CC)C(=S)SSC(=S)N(CC)CC | -1.56%
c1cnc2cc3c(cc2n1)C1CNCC3C1 | 6.86%
O=c1cc(N2CCOCC2)oc2c(-c3ccccc3)cccc12 | 0.555%
CCOC(=O)C(C)Oc1cccc2c(=O)n(CC(=O)Nc3ccc4c(c3)OCCO4)ccc12 (stereo not drawn) | -0.658%
CC(C)c1ccc2c(c1)c(SC(C)(C)C)c(CC(C)(C)C(=O)O)n2Cc1ccc(Cl)cc1 | 1.52%
C[C@@H](N)C1CCC(C(=O)Nc2ccncc2)CC1 (stereo partly drawn) | 0.918%
Clc1ccc2c(N3CCN(CCCN4CCN(c5ccnc6cc(Cl)ccc56)CC4)CC3)ccnc2c1 | 0.102%
Nc1nc(OCc2ccccc2)c2[nH]cnc2n1 | 2.28%
C[C@H](Cc1ccc(O)c(O)c1)[C@@H](C)Cc1ccc(O)c(O)c1 | -11.5%
C[C@@H](c1ncncc1F)[C@](O)(Cn1cncn1)c1ccc(F)cc1F | -5.89%
O=C1c2c(O)cc(O)cc2OC(c2ccc(O)c(O)c2)C1O (stereo not drawn) | 0.898%
Cc1c(OCC(F)(F)F)ccnc1CS(=O)c1nc2ccccc2[nH]1 (stereo not drawn) | -1.02%
Cc1cccc(-c2[nH]ncc2-c2ccc3ncccc3n2)n1 | -0.215%
COc1cc2c(cc1OC)C1CC(=O)C(CC(C)C)CN1CC2 (stereo not drawn) | 9.82%
O=C(CCc1ccc(O)cc1)c1c(O)cc(O)cc1O | -0.0113%
CN(C)C(=O)[C@H](O)[C@H](Cc1ccccc1)NC(=O)c1cc2cc(Cl)ccc2[nH]1 | -0.783%
Oc1ccc2ccccc2c1SSc1c(O)ccc2ccccc12 | -11.4%
COc1ccccc1N1CCN(CCN(C(=O)C2CCCCC2)c2ccccn2)CC1 | 4.63%
